Inconclusive results are not listed. Activity calls are given as the source filed them. The call rests on the fitted dose curve; in most records, active means well fitted curve in the direction sought with a large enough effect in the repeat runs; inconclusive means weak or mixed curves; inactive means no such curve, though single readings can be large; an effect the other way counts as inactive or inconclusive.
Key:
[1] = qHTS RealTime-Glo MT Cell Viability Assay in HepG2 cells - 40 hour (AID 1224870); further: nearly all actives have a fitted effect of over 50% in size
How it was run: (§1)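 HepG2 cells mixed with RealTime-Glo MT reagents (NanoLuc plus cell-permeant prosubstrate) were seeded at 600 cells/well, incubated 5 h at 37 C/5% CO2, then pinned with compounds in DMSO; nonlytic luminescence tracked viability during 40 h treatment.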

[2] = A CellTox Green Cytotoxicity Assay to monitor cytotoxicity in HEK293 cells - 40 hour (AID 1224871); further: nearly all actives have a fitted effect of over 45% in size
How it was run: (§2)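 Fluorescence from a DNA-binding dye excluded by viable cells was measured repeatedly in the same HEK293 wells (600 cells/well) during continuous compound exposure at 37 C. Each assay gives one read point: 0, 8, 16, 24, 32 or 40 h.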

[3] = qHTS RealTime-Glo MT Cell Viability Assay in HEK293 cells - 16 hour (AID 1224872); further: top concentration of the series differs between compounds; nearly all actives have a fitted effect of over 50% in size
How it was run: (§3)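 Reads taken at 0, 8, 16, 24, 32 and 40 h from the same wells. HEK293 cells (600/well) carried RealTime-Glo reagents from seeding, with compound added after a 5 h settle at 37 C.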

[4] = qHTS RealTime-Glo MT Cell Viability Assay in HepG2 cells - 8 hour (AID 1224873); further: nearly all actives have a fitted effect of over 55% in size
How it was run: as §1

[5] = qHTS RealTime-Glo MT Cell Viability Assay in HEK293 cells - 40 hour (AID 1224874); details: RealTime-Glo luminescence; max response: active compounds read low; further: nearly all actives have a fitted effect of over 50% in size
How it was run: (§4)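 Luminescence, which tracks viable cell number through reduction of the prosubstrate to a NanoLuc substrate, was read over continuous 37 C culture. Cells (600/well) were premixed with reagent and rested 5 h before 23 nL of compound in DMSO was pinned.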

[6] = A CellTox Green Cytotoxicity Assay to monitor cytotoxicity in HEK293 cells - 24 hour (AID 1224875); further: series mostly up to about 77 µM; nearly all actives have a fitted effect of over 45% in size
How it was run: as §2

[7] = A CellTox Green Cytotoxicity Assay to monitor cytotoxicity in HepG2 cells - 16 hour (AID 1224876); further: nearly all actives have a fitted effect of over 45% in size
How it was run: (§5)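 Real-time cytotoxicity: fluorescence of a cell-impermeant cyanine dye binding DNA of dead HepG2 cells, measured repeatedly (0–40 h) during compound exposure at 37 C. Cells seeded 600/well with reagent, dosed after 5 h.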

[8] = qHTS RealTime-Glo MT Cell Viability Assay in HepG2 cells - 32 hour (AID 1224877); further: nearly all actives have a fitted effect of over 55% in size
How it was run: (§6)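 HepG2 suspension premixed with RealTime-Glo reagents is plated at 600 cells per well and left 5 h at 37 C/5% CO2. Compounds in DMSO then go in, and bioluminescence reflecting viable cell number is recorded over 40 h.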

[9] = A CellTox Green Cytotoxicity Assay to monitor cytotoxicity in HepG2 cells - 24 hour (AID 1224878); further: nearly all actives have a fitted effect of over 45% in size
How it was run: as §5

[10] = A CellTox Green Cytotoxicity Assay to monitor cytotoxicity in HepG2 cells - 40 hour (AID 1224879); further: nearly all actives have a fitted effect of over 40% in size
How it was run: as §5

[11] = qHTS RealTime-Glo MT Cell Viability Assay in HEK293 cells - 0 hour (AID 1224880)
How it was run: as §4

[12] = A CellTox Green Cytotoxicity Assay to monitor cytotoxicity in HepG2 cells - 0 hour (AID 1224882); further: nearly all actives have a fitted effect of over 35% in size
How it was run: as §5

[13] = A CellTox Green Cytotoxicity Assay to monitor cytotoxicity in HepG2 cells - 32 hour (AID 1224883); further: nearly all actives have a fitted effect of over 50% in size
How it was run: as §5

[14] = A CellTox Green Cytotoxicity Assay to monitor cytotoxicity in HEK293 cells - 8 hour (AID 1224884); further: nearly all actives have a fitted effect of over 35% in size
How it was run: as §2

[15] = qHTS RealTime-Glo MT Cell Viability Assay in HepG2 cells - 16 hour (AID 1224885); further: nearly all actives have a fitted effect of over 50% in size
How it was run: as §6

[16] = qHTS RealTime-Glo MT Cell Viability Assay in HEK293 cells - 24 hour (AID 1224886)
How it was run: as §3

[17] = qHTS RealTime-Glo MT Cell Viability Assay in HEK293 cells - 8 hour (AID 1224887)
How it was run: as §4

[18] = A CellTox Green Cytotoxicity Assay to monitor cytotoxicity in HEK293 cells - 16 hour (AID 1224888); further: nearly all actives have a fitted effect of over 35% in size
How it was run: as §2

[19] = qHTS RealTime-Glo MT Cell Viability Assay in HepG2 cells - 0 hour (AID 1224889); further: nearly all actives have a fitted effect of over 50% in size
How it was run: as §6

[20] = A CellTox Green Cytotoxicity Assay to monitor cytotoxicity in HEK293 cells - 32 hour (AID 1224881); further: nearly all actives have a fitted effect of over 40% in size
How it was run: as §2
On the % scale 0 is the no-effect control and ±100 the full control effect.

O=c1[nH]c2ccccc2n1C1CCNCC1
inactive: Potency [1] | Potency [2] | Potency [3] | outcome [4] | max response [5] 2.11% | Potency [6] | Potency [7] | Potency [8] | Potency [9] | Potency [10] | outcome [11] | outcome [12] | Potency [13] | Potency [14] | Potency [15] | Potency [16] | Potency [17] | Potency [18] | outcome [19]

COC(=O)[C@@H](N)CCCN/C(N)=N/[N+](=O)[O-]
inactive: Potency [1] | Potency [2] | Potency [3] | outcome [4] | max response [5] 6.22% | Potency [6] | Potency [7] | Potency [8] | Potency [9] | Potency [10] | outcome [11] | Potency [20] | outcome [12] | Potency [14] | Potency [15] | Potency [16] | Potency [17] | Potency [18] | outcome [19]

CN1COCN(Cc2cnc(Cl)s2)/C1=N\[N+](=O)[O-]
inactive: Potency [1] | Potency [2] | Potency [3] | outcome [4] | max response [5] 7.06% | Potency [6] | Potency [7] | Potency [8] | Potency [9] | Potency [10] | outcome [11] | Potency [20] | Potency [13] | Potency [14] | Potency [15] | Potency [16] | Potency [17] | Potency [18] | outcome [19]

CCCCCCCCSC(=O)Oc1cc(Cl)nnc1-c1ccccc1
inactive: Potency [1] | Potency [2] | Potency [3] | outcome [4] | max response [5] 6.25% | Potency [6] | Potency [7] | Potency [8] | Potency [9] | Potency [10] | outcome [11] | outcome [12] | Potency [13] | Potency [14] | Potency [15] | Potency [17] | Potency [18] | outcome [19]

COc1cc(CCN)cc(OC)c1OC
inactive: Potency [1] | Potency [2] | Potency [3] | outcome [4] | max response [5] -4.29% | Potency [6] | Potency [7] | Potency [8] | Potency [9] | Potency [10] | outcome [11] | Potency [20] | outcome [12] | Potency [14] | Potency [15] | Potency [16] | Potency [17] | Potency [18] | outcome [19]

CCNc1nc(NCC)nc(SC)n1
inactive: Potency [1] | Potency [2] | Potency [3] | outcome [4] | max response [5] -13.3% | Potency [6] | Potency [7] | Potency [8] | Potency [9] | Potency [10] | outcome [11] | outcome [12] | Potency [13] | Potency [14] | Potency [15] | Potency [16] | Potency [17] | Potency [18] | outcome [19]

CCCC(C)C1(CC)C(=O)N=C(S)NC1=O (centres undefined)
inactive: Potency [1] | Potency [2] | Potency [3] | outcome [4] | max response [5] 1.79% | Potency [6] | Potency [7] | Potency [8] | Potency [9] | Potency [10] | outcome [11] | Potency [20] | Potency [13] | Potency [14] | Potency [15] | Potency [16] | Potency [17] | Potency [18] | outcome [19]

CCOP(=O)(CN(CCO)CCO)OCC
inactive: Potency [1] | Potency [2] | Potency [3] | outcome [4] | max response [5] 1.2% | Potency [6] | Potency [7] | Potency [8] | Potency [9] | Potency [10] | outcome [11] | Potency [20] | Potency [13] | Potency [14] | Potency [15] | Potency [16] | Potency [17] | Potency [18] | outcome [19]

CN=CNc1ccc(C)cc1C
inactive: Potency [1] | Potency [2] | Potency [3] | outcome [4] | max response [5] 5.53% | Potency [6] | Potency [7] | Potency [8] | Potency [9] | Potency [10] | outcome [11] | Potency [20] | Potency [13] | Potency [15] | Potency [16] | Potency [17] | Potency [18] | outcome [19]

CC(C)c1ccc(O)cc1
inactive: Potency [1] | Potency [2] | Potency [3] | outcome [4] | max response [5] 0.569% | Potency [6] | Potency [7] | Potency [8] | Potency [9] | Potency [10] | outcome [11] | Potency [20] | outcome [12] | Potency [14] | Potency [15] | Potency [17] | Potency [18] | outcome [19]

N=C(N)[Se]
inactive: Potency [1] | Potency [2] | Potency [3] | outcome [4] | max response [5] -7.73% | Potency [6] | Potency [7] | Potency [8] | Potency [9] | Potency [10] | outcome [11] | Potency [13] | Potency [14] | Potency [15] | Potency [16] | Potency [17] | Potency [18] | outcome [19]

C[C@@H](N)[C@@H](O)c1ccccc1
inactive: Potency [1] | Potency [2] | Potency [3] | outcome [4] | max response [5] 1.05% | Potency [6] | Potency [7] | Potency [8] | Potency [9] | Potency [10] | outcome [11] | Potency [20] | outcome [12] | Potency [14] | Potency [15] | Potency [17] | Potency [18] | outcome [19]

C#CC(C)(C)O
inactive: Potency [1] | Potency [2] | Potency [3] | outcome [4] | max response [5] 6.71% | Potency [6] | Potency [7] | Potency [8] | Potency [9] | Potency [10] | outcome [11] | outcome [12] | Potency [13] | Potency [14] | Potency [15] | Potency [16] | Potency [17] | Potency [18] | outcome [19]

COP(=O)(OC)O/C(C)=C/C(=O)N(C)C
inactive: Potency [1] | Potency [2] | Potency [3] | outcome [4] | max response [5] 13.5% | Potency [6] | Potency [7] | Potency [8] | Potency [9] | Potency [10] | outcome [11] | outcome [12] | Potency [13] | Potency [14] | Potency [17] | Potency [18] | outcome [19]

— PubChem BioAssay (Tox21)
